Screens from PubChem.
This is a sample that favours compounds with a hit; in the whole collection about 12% have one here.
HCV inhibitor = qHTS Assay for Inhibitors of Hepatitis C Virus (HCV). Potency, µM (doses to about 41.8 µM), actives largely listed as inhibitors. actives 3.4% (n = 340,000). Huh7.5.1 HCVcc-Cre infection, luciferase reporter, 44 h
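A cell-based infection assay in which seeded cells (1,000 per well) receive test compound after 4 h, are inoculated with HCVcc-Cre at approximately 0.5 moi, and are incubated 44 h before luminescence detection.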
Pf growth 48h = Primary qHTS for delayed death inhibitors of the malarial parasite plastid, 48 hour incubation; P. falciparum luciferase growth in erythrocytes, 48 h; Potency, µM (series often up to 28.7 µM), actives largely listed as inhibitors; actives 5.9% (n = 310,000); AID 504832, 2011
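In quantitative HTS format, infected erythrocytes bearing luciferase-reporter parasites were treated for a single generation at 37 C. Luminescence after adding detection reagent served as the growth measure.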
AMA1-RON2 inh = qHTS for Inhibitors of AMA1-RON; Towards Development of Antimalarial Drug Lead: Primary Screen; AlphaScreen AMA1-biotinylated RON2 peptide binding; Plasmodium falciparum AMA1 (3D7) - RON2 peptide interaction; actives 0.2% (n = 360,000); Potency, µM (top dose mostly 58.2 µM), most hits filed as inhibitors; note: nearly all actives have a fitted effect of over 45% in size
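AMA1 (3D7) with his tag at 25 nM final met compounds first, then biotinylated RON2 peptide at 25 nM; detection used donor plus acceptor beads, 10 µg/mL apiece, read by AlphaScreen after 30 min at room temperature.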
SARS PLP yeast = qHTS of Yeast-based Assay for SARS-CoV PLP. S. cerevisiae expressing SARS-CoV PLpro, growth rescue. Potency, µM (top dose mostly 32.9 µM), actives largely listed as activators. AID 485353, 2010. actives 0.19% (n = 330,000); calls by dose curve; note: nearly all actives have a fitted effect of over 55% in size
Pf growth 96h = Primary qHTS for delayed death inhibitors of the malarial parasite plastid, 96 hour incubation | P. falciparum luciferase reporter growth, 96 h | Potency, µM (titrated, usually from 28.7 µM), actives largely listed as inhibitors | actives 6.9% (n = 320,000) | AID 504834, 2011
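P. falciparum expressing integrated firefly luciferase, in erythrocytes at 2% hematocrit, 0.05% parasitemia, incubated with compounds 96 h at 37 C, 5% CO2. Growth inhibition read as loss of luminescence; two-generation exposure targets delayed-death apicoplast inhibitors.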
NS1 inh = qHTS Assay for Inhibitors of Influenza NS1 Protein Function. AID 2326, 2010. actives 0.4% (n = 270,000). Potency, µM (titrated, usually from 46.1 µM); calls by dose curve; note: actives are rising curves; nearly all actives have a fitted effect of over 50% in size
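Compounds were scored for reversing the slow growth caused by influenza A NS1 in S. cerevisiae, measured by optical density at 600 nm. Assay medium contained 2% galactose at pH 6.0; NS1-free yeast of the same strain were the positive control.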
A number is an active result; – = inactive; ? = inconclusive; · = no result shown; [ ] = another dose, or the depositor's remark. Unless noted, calls come from the whole dose curve; as a rule, active = well fitted curve in the direction sought with a large enough effect; inconclusive = small, poorly fitted or top-dose-only effect, or another doubt; inactive = no such curve, though single readings can be large; an effect the other way counts as inactive or inconclusive.

SMILES	HCV inhibitor	Pf growth 48h	AMA1-RON2 inh	SARS PLP yeast	Pf growth 96h	NS1 inh
Nc1c(Cl)ncnc1NCc1cccnc1	–	–	–	–	–	–
OCCNCc1ccc(-c2ccccc2)cc1	?	–	–	–	–	–
COc1ccc(NC(=O)C(=O)N/N=C/c2cccnc2)c(OC)c1	–	–	–	–	?	–
COc1ccc(Cl)cc1NC(=O)COC(=O)c1c(-c2ccccc2)noc1C	4µM	?	–	–	?	·
COc1ccc2nc(NC(=O)CS(=O)(=O)c3ccc(C)cc3)sc2c1	–	?	–	–	–	–
Cc1ccc(NC(=O)CNc2ccc(Cl)c(Cl)c2)cc1S(=O)(=O)N(C)C	6.3µM	–	–	–	?	–
CCOC(=O)CCC(=O)Nc1ccc([N+](=O)[O-])cc1C	–	–	–	–	–	–
CCN(CC)C(=O)[C@H]1C[C@H](CC(=O)NCCCn2ccnc2)C(=O)N2CCc3c([nH]c4cc(CCC(=O)N(C)C)ccc34)[C@]12C	–	·	–	–	·	·
O=C(COC(=O)c1ccc(S(=O)(=O)N2CCCCC2)cc1)NCc1ccc(F)cc1	–	?	–	–	–	·
O=C(NCc1cccnc1)c1cc(C2CCCCN2C(=O)c2ccc(Cl)cc2)on1 (stereo unspecified)	·	·	–	·	·	·
NC(=O)c1nsc(C(=O)N(Cc2cccnc2)C(C(=O)NCc2ccc(F)cc2)c2ccc(O)cc2)c1N (stereo unspecified)	–	?	–	–	–	–
CCN1/C(=C/C=C/c2oc3ccc(-c4ccccc4)cc3[n+]2CC)Oc2ccc(-c3ccccc3)cc21	0.891µM	0.928µM	?	–	–	–
CCc1ccc(/C(C)=N\Nc2ccc([N+](=O)[O-])cc2)cc1	–	–	–	–	4.1µM	–
Cc1ccc(C(=O)N/N=C\c2ccc(-c3ccc(Cl)cc3)o2)cn1	11µM	–	–	–	–	–
Cn1c(CNC(=O)C2CCCCC2)cc2ccccc21	–	–	–	–	–	–
CCOC(=O)[C@]12CCCC=C1N(Cc1ccc(Cl)cc1Cl)C(=O)[C@H](CC(=O)NCc1cccc3ccccc13)C2	·	·	–	·	·	·
Oc1cccc(Nc2c3ccccc3nc3ccccc23)c1	?	?	–	–	–	–
CC(C)(C)[C@@H]1COC(=O)[C@H](Cc2ccc(F)cc2)C/C=C\C[C@H](CC(=O)N(CCO)Cc2ccccc2)C(=O)N1	–	·	–	–	·	·
CCOc1ccccc1NC(=O)C1CCN(c2ccc(S(=O)(=O)N3CCCC3)cc2)CC1	?	4.7µM	–	–	–[5.75 µM]	–
COc1ccc(N2CCN(CC(=O)c3ccccc3)CC2)cc1	–	–	–	–	–	–
O=C(NC(c1ccccc1)c1ccccc1)c1ccc(CO)cc1	–	?	–	–	?	–
CCN(CCCNC(=O)CCc1nc(-c2ccc(OC)cc2)no1)c1cccc(C)c1	?	·	?	–	13µM	–
CCOC(=O)C(C)Oc1ccc(C2NC(=O)NC(C)=C2C(=O)Nc2ccccc2C)cc1 (stereo unspecified)	–	10µM	–	–	?	–
COc1ccc(C)cc1S(=O)(=O)n1cnc2ccccc21	–	–	–	–	–	–
O=C(O)CCCCCNC(=O)c1cccc(Br)c1	–	–	–	–	–	–
SMILES	HCV inhibitor	Pf growth 48h	AMA1-RON2 inh	SARS PLP yeast	Pf growth 96h	NS1 inh
CSC1=C(C#N)C(c2ccc(Cl)cc2)C2=C(CC(C)(C)CC2=O)N1 (stereo unspecified)	11µM	7.4µM	–	–	–	–
O=C(C[n+]1ccccc1)N/N=C/c1ccc(Cl)c(Cl)c1	–	8.28µM	–	–	?	–
C/C=C/C=C/C(=O)[C@@H]1[C@@H]([C@]2(C)OC(=O)C(C)=C2O)[C@H]2/C(=C(O)/C=C/C=C/C)C(=O)[C@]1(C)C(=O)C2(C)O (stereo partly specified)	–	–	–	–	7.4µM	–
Clc1cncc(Cl)c1N/N=C/c1ccncc1	?	?	–	–	1.2µM	–
NS(=O)(=O)c1cccc(NC(=O)CSc2nn(-c3ccccc3)c(=S)s2)c1	?	1.9µM	–	–	1.2µM	–
COC(=O)CNC(=O)c1ccc(F)cc1	–	–	–	–	–	–
COc1ccc(NS(=O)(=O)c2cccc(C(=O)NCC(c3ccc(OC)cc3)N3CCCC3)c2)cc1 (stereo unspecified)	–	6.6µM	–	–	7.4µM	·
Cc1ccc(NC(=O)CSc2nc(O)cc(=O)n2-c2ccc(C)cc2)cc1	–	13µM	–	–	?	–
CCc1ccc2nc(N(CCN(C)C)C(=O)c3ccc4ncsc4c3)sc2c1	–	–	?	–	–	–
COc1ccc(OC)c(NC(=O)CN(c2ccc(C)cc2)S(=O)(=O)c2c(C)noc2C)c1	?	?	–	–	1.9µM	–
CC1=NN(c2ccccc2)C(=O)C1N=Nc1ccccc1 (stereo unspecified)	–	–	?	–	?	–
O=C(C[n+]1cc(Br)cc2ccccc21)c1ccc(Cl)cc1	–	?	–	–	13µM	–
COc1cc(N(C(C)=O)c2ccc(O)c(C(=O)O)c2)c2ncccc2c1	·	·	–	·	·	·
COc1ccc(C(CNC(=O)c2oc3ccc(OC)cc3c2C)N2CCCC2)cc1 (stereo unspecified)	?	8.3µM	–	–	9.3µM	·
O=C(CNC(=O)c1ccccc1)OC(C(=O)Nc1cc(C(F)(F)F)ccc1Cl)c1ccccc1 (stereo unspecified)	?	·	–	–	13µM	–
O=C(Cn1cc[n+](CC(=O)c2ccc(Cl)cc2Cl)c1)c1ccc(Cl)cc1Cl	?	?	–	–	?	–
O=C(c1cnn2c(-c3ccccc3)cc(-c3ccccc3)nc12)N1CCN(Cc2ccccc2)CC1	?	·	–	·	·	·
COc1ccc(C2/C=C\CN(S(=O)(=O)/C=C/c3ccccc3)CC(=O)N2Cc2ccc(F)cc2)cc1 (stereo unspecified)	–	?	–	–	?	?
CCn1c(=O)c(C(=O)NCCc2ccc(OC)c(OC)c2)c(O)c2ccccc21	?	?	–	–	10µM	–
